Measurements as given in PubChem BioAssay (NCI).
Several values for one entry are separate records, joined by “and”; a condition that tells them apart may be missing. Identical values can stand only once. Compounds without any hit were thinned out: in the full panel of roughly 79,000, 15% have a hit. No stated cut-off is given here; in the data, active means growth inhibition above about 70%; inactive means the rest.

Key:
[1] = NCI Yeast Anticancer Drug Screen. Data for the rad50 strain (AID 155);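 further: 0% = growth of vehicle-only cultures of the same strain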; details: S. cerevisiae rad50 strain growth inhibition, hits give high values; at 50.0 µM unless noted
Method in brief: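 Yeast carrying a defined DNA repair defect were exposed to test compounds, and growth was compared with vehicle-treated controls to give percent inhibition.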

[2] = NCI Yeast Anticancer Drug Screen. Data for the mec2-1 strain (AID 157); details: S. cerevisiae mec2-1 strain, hits give high values; at 50.0 µM unless noted
Method in brief: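 Readout is yeast growth inhibition, normalised to vehicle-treated controls, in the mec2-1 strain exposed to compound.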

[3] = NCI Yeast Anticancer Drug Screen. Data for the sgs1 mgt1 strain (AID 161);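 further: 0% = growth of cultures given vehicle only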; details: S. cerevisiae sgs1 mgt1 strain, hits give high values; at 50.0 µM unless noted
Method in brief: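 Yeast cells carrying a defined DNA-repair defect were exposed to test compounds. Growth inhibition was measured relative to vehicle-treated controls.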

[4] = NCI Yeast Anticancer Drug Screen. Data for the cln2 rad14 strain (AID 165);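 further: 0% = growth equal to vehicle treated cultures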; details: S. cerevisiae cln2 rad14 strain, hits give high values; at 50.0 µM unless noted
Method in brief: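 Relative to vehicle controls, growth inhibition of compound-treated cln2 rad14 yeast was recorded.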

[5] = NCI Yeast Anticancer Drug Screen. Data for the bub3 strain (AID 167); details: S. cerevisiae bub3 mutant strain, hits give high values; at 50.0 µM unless noted
Method in brief: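 Compounds were applied to a genetically altered yeast strain carrying a cell-cycle control defect. Growth inhibition was scored against vehicle-treated controls.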

[6] = NCI Yeast Anticancer Drug Screen. Data for the mlh1 rad18 strain (AID 175); details: S. cerevisiae mlh1 rad18 strain growth inhibition, hits give high values; at 50.0 µM unless noted
Method in brief: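 Test agents were incubated with a yeast strain of defined genotype (DNA damage repair defect). Inhibition of growth was derived by comparison with vehicle-exposed cultures.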

Measured: growth inhibition

CCOC(=O)N(C)C1(c2ccccc2)CCN(CCCC(=O)c2ccc(F)cc2)CC1
inactive: [1] 23% | [2] -34.9% | [3] 7.55% | [4] -26.6% | [5] -7% | [6] -17.2%

COc1ccc2c(c1)[n+](=O)c(C(=O)C/C(=N/NC(=O)c1ccccc1O)C(=O)Nc1ccc(Cl)c(C(F)(F)F)c1)c(C)n2[O-]
inactive: [1] 25.1% | [2] 9.4% | [3] 14.5% | [4] 8.75% | [5] 34.2% | [6] 1.35%

C=CCn1c(=O)c2ccccc2[n+]2c(C)c(C(=O)OCC)sc12
inactive: [1] -26.9% | [2] -16.2% | [3] -2.65% | [4] -14.5% | [5] 2.45% | [6] -19.6%

COc1cccc2c1C(=O)c1c(O)c3c(c(O)c1C2=O)CC1(O)CC3OC1(C)OC (stereo not drawn)
inactive: [1] 1.2% | [2] 9.1% | [3] -19.2% | [4] 24.2% | [5] -1.35% | [6] 2.65%

O=C(Nc1ccccc1C(F)(F)F)C(c1ccccc1)c1ccccc1
inactive: [1] 19.5% | [2] 12.2% | [3] 8.15% | [4] 9.55% | [5] 10.8% | [6] 3.35%

N#C/C(=C\c1ccccc1)c1ccc(F)cc1
inactive: [1] 39.4% | [2] 42.1% | [3] 25.7% | [4] 18.4% | [5] 32.5% | [6] 25.8%

CC(=O)CCOC(=O)c1cc([N+](=O)[O-])cc([N+](=O)[O-])c1
inactive: [1] 13.2% | [2] -4.1% | [3] 14.4% | [4] 2.6% | [5] 16.9% | [6] 3%

O=[N+]([O-])c1ccc(C[n+]2ccccc2)cc1
inactive: [1] -1.25% and 31.9% | [2] 13.2% and -3.9% | [3] -4.2% and -1.45% | [4] -15.8% and 16.4% | [5] -6.95% and -2.65% | [6] -18.2% and 13.7%

O=c1c2ccc(Cl)cc2nc2nc(-c3ccccc3)c3cc(Cl)ccc3n12
inactive: [1] 57.6% | [2] 31.2% | [3] 37.4% | [4] 22.9% | [5] 6.3% | [6] 46.5%

CCN(CC)CCC(=O)c1ccccc1
inactive: [1] -7.5% | [2] -4.25% | [3] -8.45% | [4] -7.25% | [5] -20.1% | [6] -7.85%

CCCOC(=O)C1C(c2ccc(OC)cc2)NC(c2ccc(OC)cc2)C(C(=O)OCCC)S1(=O)=O (stereo not drawn)
inactive: [1] -39.5% | [2] -2.8% | [3] -21.6% | [4] -5% | [5] -19.4% | [6] -14.3%

O=C1c2ccccc2C(=O)C1c1ccc2ccccc2n1
inactive: [1] 7.85% | [2] -7.95% | [3] 3.35% | [4] 2.6% | [5] 7.05% | [6] -7.95%

CC(=O)CSc1c(-c2ccccc2)c(=O)n(-c2ccccc2)c(=S)n1-c1ccccc1
inactive: [1] -3.8% | [2] -10.1% | [3] -13.2% | [4] -2.3% | [5] -8.5% | [6] 3.85%

Oc1cc(O)c2cc(O)c(-c3ccc(O)c(O)c3)[o+]c2c1
inactive: [1] 11.4% | [2] 2.2% | [3] 23.4% | [4] 4.1% | [5] 31.1% | [6] 28.1%

CN(C)/C(N)=N\c1nc(O)cc(=O)[nH]1
inactive: [1] 6.7% | [2] -19.6% | [3] -0.05% | [4] -0.6% | [5] 10.7% | [6] 10.1%

CCN(CCO)c1cccc(C)c1
inactive: [1] -12.2% | [2] -19.1% | [3] -12.5% | [4] 1.6% | [5] -17.4% | [6] -7.2%

Cc1ccc2nc(-c3ccc(F)cc3)cc(C(=O)O)c2c1
inactive: [1] 9.9% | [2] 2.05% | [3] 6.25% | [4] 17.9% | [5] 10.2% | [6] 26.1%

O=[N+]([O-])c1ccc[nH]c1=S
inactive: [1] -5.15% | [2] -15.8% | [3] -20.4% | [4] -7.35% | [5] 23% | [6] -35.6%

O=C(O)/C=C\C(=O)NNC(=O)/C=C\C(=O)O
inactive: [1] 5.55% | [2] -2.8% | [3] -5.05% | [4] -18.9% | [5] 5.45% | [6] -24.4%

Cc1ccc(N=Nc2ccc(C)cc2NC(=O)c2cccc3ccccc23)cc1
inactive: [1] -12.6% | [2] -8% | [3] -12.2% | [4] -90.5% | [5] -1.95% | [6] -2.7%

CC(=O)CCn1[nH]c(=O)c2ccccc2c1=O
inactive: [1] -2.05% | [2] 7.35% | [3] 1.6% | [4] 7.9% | [5] -3.15% | [6] 10.9%

CC(=O)OCC1OC(n2c(Br)nc3c(=O)[nH]c(N)nc32)C(OC(C)=O)C1OC(C)=O (stereo not drawn)
inactive: [1] -1.5% | [2] 4.3% | [3] 0.8% | [4] -14.8% | [5] -10.2% | [6] 5.6%

COc1ccc(/C=C2\CNC/C(=C\c3ccc(OC)cc3)C2=O)cc1
inactive: [1] 34% | [2] 1.75% | [3] 55.2% | [4] 37.5% | [5] 15.3% | [6] 34.1%

COCNC(=S)c1ccc(C(N)=O)nc1C(=O)NC(C)(C)C
inactive: [1] 15.8% | [2] 0.4% | [3] 5.6% | [4] -3.3% | [5] -5.8% | [6] 30.6%

CN(C)CCCNC(=O)CCNC(=O)c1cc(NC(=O)c2cc(NC(=O)c3cc(NC(=O)CCCNC(=O)c4cc(NC(=O)c5cc(NC(=O)c6nccn6C)cn5C)cn4C)cn3C)cn2C)cn1C
inactive: [1] 7.55% | [2] -14.8% | [3] -2% | [4] -1.35% | [5] 4% | [6] -25.3%

O=C(CNC(=O)C(CSC(c1ccccc1)c1ccccc1)NC(=O)C(CSC(c1ccccc1)(c1ccccc1)c1ccccc1)NC(=O)OCc1ccccc1)OC(c1ccccc1)c1ccccc1 (stereo not drawn)
inactive: [1] 4.15% | [2] 3.1% | [3] -6.25% | [4] -4.25% | [5] -1.85% | [6] 20.7%

Nc1ccccc1C1CCCCC1
inactive: [1] 32.1% | [2] -13.6% | [3] 52% | [4] -19.4% | [5] 3.95% | [6] 26.6%

NC(=O)N/N=C(\C(=O)C(=O)Nc1ccc(Cl)c(C(F)(F)F)c1)c1nc2ccc(C(=O)c3ccccc3)cc2[nH]c1=O
inactive: [1] 25.4% | [2] -1.3% | [3] 38.8% | [4] -37% | [5] -3.35% | [6] 25.1%

COC1CCC(OS(C)(=O)=O)C(C)O1 (stereo not drawn)
inactive: [1] 16.8% | [2] -45.9% | [3] 4.6% | [4] -2.15% | [5] -38.7% | [6] 9.85%

Cc1nc(C(N)=S)sc1C(=O)C/C(=N/N)C(=O)Nc1ccc(Cl)cc1
inactive: [1] 2.05% | [2] -8.55% | [3] 3.2% | [4] -3.65% | [5] -17.8% | [6] -20.9%

O=c1cc(CBr)c2ccc(O)cc2o1
inactive: [1] -34.1% | [2] 2.55% | [3] -23.8% | [4] 8.3% | [5] -18.2% | [6] -44.5%

Cc1ccc(C(=O)/C=C/C(=O)c2ccc(C)cc2)cc1
inactive: [1] 4.55% | [2] 29.9% | [3] 19.2% | [4] 19.9% | [5] 14.9% | [6] 3.8%

C1=CC(=CN2CCc3ccccc3C2)C=C1
inactive: [1] 2.55% | [2] -8.45% | [3] 3.05% | [4] -6.95% | [5] -9.2% | [6] 6.05%

Nc1nc2ncc(COc3ccc(C(=O)O)cc3)nc2c(=O)[nH]1
inactive: [1] 18.8% | [2] 3.2% | [3] 31.6% | [4] -16.1% | [5] 53.2% | [6] 13.6%

CN(C)c1ccc(O[Si](Oc2ccc(N(C)C)cc2)(Oc2ccc(N(C)C)cc2)Oc2ccc(N(C)C)cc2)cc1
inactive: [1] 27.6% | [2] 37.2% | [3] 25.8% | [4] 29.4% | [5] 14.3% | [6] 43.8%

CCN(CC)CCNc1cc(OC)c(OC)cc1[N+](=O)[O-]
inactive: [1] -35% | [2] 14.4% | [3] 5.7% | [4] -7.45% | [5] -0.45% | [6] -15%

CSC1N=CNc2c1sc(=S)n2-c1ccccc1 (stereo not drawn)
inactive: [1] -20.8% | [2] 7.75% | [3] 15.9% | [4] -3.9% | [5] -2.85% | [6] -1.85%

C=CCOCC(O)CNCC(O)COCC=C (stereo not drawn)
inactive: [1] -36.9% | [2] -33.7% | [3] -24.9% | [4] 14.3% | [5] -31.2% | [6] 5.2%
